An excerpt weighted towards active compounds, which were near 4.1% of everything screened.
hcDAF12 agonist: H. contortus DAF-12 nuclear receptor activators, primary screen, cell-based, luminescence, HEK293, lit1-tk-luc reporter | 1.4% of 370,000 active | HEK293 hcDAF-12 lit1-tk-luc reporter; 0% DMSO, 100% Δ7-dafachronic acid | activation, % at 6.8 µM;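 active = activation above the mean of all tested compounds plus 3 SD, cut at about 5.5% in these data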;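 note: 100% = response to 3 µM Δ7-dafachronic acid high control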
DAX1 inh-1: DAX1 (NR0B1) inhibitors, primary screen, cell-based, HEK293, Gal4-DAX1, luciferase luminescence | Nuclear receptor subfamily 0 group B member 1 (Homo sapiens), P51843 | inhibition, % at 6.75 µM | 0.99% of 340,000 active | HEK293 Gal4-DAX1 luciferase reporter;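 active = inhibition above the mean over all tested compounds plus 3 SD, cut at about 4.2% in these data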;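 note: 0% = DAX1-transfected cells with DMSO and 100% = empty-vector control cells with DMSO; inhibition shows as a rise in luminescence from relieved DAX1 repression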
Target sequence (P51843 207-470 limits assumed): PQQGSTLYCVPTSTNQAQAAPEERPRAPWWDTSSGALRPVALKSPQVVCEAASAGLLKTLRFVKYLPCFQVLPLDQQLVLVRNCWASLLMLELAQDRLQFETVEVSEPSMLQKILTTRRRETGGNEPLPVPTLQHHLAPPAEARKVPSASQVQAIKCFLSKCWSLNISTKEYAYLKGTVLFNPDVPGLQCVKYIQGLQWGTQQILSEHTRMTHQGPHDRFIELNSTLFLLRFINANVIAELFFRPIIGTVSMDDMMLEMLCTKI
DAX1 inh-2: DAX1 (NR0B1) inhibitors on StAR promoter, primary screen, cell-based, luminescence, SF-1 (NR5A1), full-length DAX-1; HEK293T StAR-luciferase reporter, SF-1/DAX-1 repression relief; inhibition, % at 6.8 µM; 1.1% of 370,000 active; AID 652010, 2013;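 active = inhibition above the mean over all tested compounds plus 3 SD, cut at about 3.6% in these data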;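 note: 0% = DAX-1 cells with DMSO and 100% = cells lacking DAX-1 with DMSO; higher inhibition means more luminescence from relief of DAX-1 repression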
ssDAF12 agonist: S. stercoralis DAF-12 nuclear receptor activators, primary screen, cell-based, luminescence, HEK293, GRIP1 co-expression, lit1-tk-luc | Nuclear hormone receptor DAF-12 (Strongyloides stercoralis) | HEK293 ssDAF-12/GRIP1 lit1-tk-luc reporter; % of 3 µM dafachronic acid response | activation, % at 6.8 µM | 1% of 370,000 active | AID 652126, 2013;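 active = activation above the mean over all tested compounds plus 3 SD, cut at about 0.9% in these data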;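 note: 0% = DMSO-only wells and 100% = 3 µM delta7-dafachronic acid wells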
hgDAF12 agonist: H. glycines DAF-12 receptor agonists, primary screen, cell-based, luminescence, HEK293, GAL4 fusion, UAS-luciferase; Nuclear hormone receptor DAF-12 (Heterodera glycines), GAL4 fusion; HEK293 GAL4-hgDAF12 UAS-luciferase reporter, agonist luminescence; normalized to butyrate control; activation, % at 6.8 µM; 1.8% of 370,000 active;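 active = activation above a cutoff set at the mean of all screened compounds plus 3 SD, cut at about 10% in these data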;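 note: 0% = DMSO wells and 100% = sodium butyrate wells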
* hit, by the source's call; / = not tested or not shown.

SMILES	hcDAF12 agonist	DAX1 inh-1	DAX1 inh-2	ssDAF12 agonist	hgDAF12 agonist
Cc1cc(-c2ccccc2)nc(N/N=C/c2ccc(O)cc2)n1	-1	-1	3.9*	-1	3
Brc1ccc(Cn2c(-c3ccc(Br)o3)nc3ccccc32)o1	-2	0	1	-1	0
COCCC(=O)N1CCC(Oc2ccc(C(=O)NCCn3cccn3)cc2)CC1	-1	0	0	-1	1
CC(=O)Nc1ccc2c(c1)Cc1c(F)cccc1-2	5	2	4.3*	0	11*
Cc1cc2nc(C3CCCCC3)c(Cc3cccc(F)c3)n2c(C)c1Br	2	/	-1	1.7*	2
COc1ccc(CCn2cnc3nc4ccc(Cl)cc4cc3c2=O)cc1OC	6	/	-1	0	-2
OCCCCCN=c1cc(-c2ccccc2)oc2ccc(Cl)cc12	5	2	1	-1	9
Cc1ccc(S(=O)(=O)N2CCCC2C(=O)N2CCN(c3ccccc3)CC2)cc1 (stereo unspecified)	-3	/	-1	-1	-3
O=C1NC[C@@H](CCCCN2CCN(CC3CCCCC3)C(=O)C2=O)N(CCC2CCCCC2)C1=O	-2	/	0	0	2
CCOC(=O)CC[C@@H]1CC[C@]2(CCCN(Cc3cccs3)C2)O1	-2	/	1	0	4
CN(C)c1ccc(NC(=O)CN2CCc3ccccc3C2)cc1	5.7*	0	1	0	5
COc1cccc(/C(N)=N/OC(=O)Cc2ccccc2[N+](=O)[O-])c1	2	4.7*	1	0	8
COC(=O)C12C=C3CC(c4ccc(OC)cc4)=C3C(=O)N1Cc1[nH]c3ccccc3c1C2 (stereo unspecified)	1	/	-1	-1	-2
Cc1ccc(C(=O)NC(Cc2c[nH]c3ccccc23)C(=O)O)o1 (stereo unspecified)	6.1*	1	1	0	0
COC(=O)Nc1nnc(/C=C/c2ccccc2)s1	3	0	2	0	3
O=C(CNc1ccccc1)N/N=C/c1ccc([N+](=O)[O-])cc1	-1	1	0	1.6*	4
Cc1cc(O)c(C2=Nc3ccccc3SC(c3ccc(Cl)cc3)C2)c(=O)o1 (stereo unspecified)	6.1*	2	0	0	6
COc1ccc(S(=O)(=O)N(C)C[C@H]2Oc3ccc(NC(=O)Cc4cn(C)c5ccccc45)cc3C(=O)N([C@@H](C)CO)C[C@@H]2C)cc1	0	1	0	-1	-1
Cc1cc(/C=N/Nc2ccc([N+](=O)[O-])cn2)c(C)n1-c1ccc(C(=O)O)cc1	0	6.6*	0	-2	5
CSCc1nc2sc(C(=O)Nc3nc(C)cs3)c(C)c2c(=O)[nH]1	3	3	2	-1	12*
OC[C@H]1CC[C@@H]2O[C@H](CCc3ccc(-c4ccc(F)cc4)cc3)[C@H](n3cc(C4CC4)nn3)C[C@@H]2O1	2	/	0	-2	1
O=C(CN1C(=O)NC2(CCCCC2)C1=O)Nc1cccc(S(=O)(=O)N2CCCC2)c1	-1	1	4.6*	0	0
Cc1ccc(C)c(NC(=S)NNC(=O)c2csc3c2CCCC3)c1	-2	-1	-1	-2	-3
Clc1cccc(/C=N\Nc2nccs2)c1	4	1	2	0.9*	11*
O=C(O)CC(NC(=O)C12CC3CC(CC(C3)C1)C2)c1cccc([N+](=O)[O-])c1 (stereo unspecified)	-1	1	0	-1	-1
SMILES	hcDAF12 agonist	DAX1 inh-1	DAX1 inh-2	ssDAF12 agonist	hgDAF12 agonist
COc1ccc(C(C(=O)NC2CCCCC2)N(C(=O)c2sc(C)nc2C)c2ccc(C(C)=O)cc2)cc1 (stereo unspecified)	-2	-1	0	-1	0
CC1=CCC(COC(=O)Nc2ccccc2)CC1 (stereo unspecified)	2	3	3	0	11*
Cc1ccc(Cc2cnc(N3C(=N)SC(c4ccccc4)C3=O)s2)cc1 (stereo unspecified)	1	-1	-1	0	1
COc1ccc(S(=O)(=O)NCc2ccco2)cc1C(=O)N1CCOCC1	0	1	0	-1	2
Cc1cc2c(cc1C)/C(=N/NC(=O)c1ccccn1)CCC2	4	/	3	0	11*
CC(=O)c1cccc(OCc2cc(C(=O)N3C[C@@H](C)O[C@@H](C)C3)no2)c1	0	2	4.2*	-1	8
CC1=CC(=O)C(C(C)C)=C/C1=N\OC(=O)c1cccc2nc(C)oc12	5.7*	1	0	0	-2
CC(=O)c1sc(N/N=C/c2cccc([N+](=O)[O-])c2)nc1C	-1	0	0	-1	0
Cc1ccc2[nH]c(CNC(=O)c3ccc(F)cc3)cc2c1	1	1	1	1.0*	-1
O=C(NCc1ccco1)C(=O)NN=Cc1ccccc1O	1	/	1	-1	0
CCn1c(SCc2ccccc2Cl)nnc1-c1ccccc1OC	-3	/	-1	-1	-2
CCCC(=O)N(CCN1CCOCC1)c1nc2c(F)cc(F)cc2s1	2	2	4.0*	-1	5
Nc1nc(-c2ccc(Oc3ccccc3)cc2)cs1	0	1	0	-1	6
Cn1c(=O)c2c(-c3ccccc3)n(-c3ccccc3S)cc2n(C)c1=O	-1	0	0	-1	0
NC(=O)CSCc1nc2ccccc2s1	6.0*	0	0	1	2
C[C@@H]1OC(C2CCCCC2)N(C)[C@H]2C[C@H]3c4cc(N5CCOCC5)ccc4CCN3C[C@@H]12 (stereo partly specified)	1	/	1	-2	4
CC(=O)Nc1ccc(C(=O)COC(=O)c2cccs2)c(F)c1	2	1	3	0	11*
CC(=O)Nc1c(-c2ccc(C)cc2)nc2ncccn12	-1	/	1	-1	0
Cc1ccc(NC(=O)Cn2nnc(-c3ccc4c(c3)OCO4)n2)cc1F	0	1	0	-1	0
Cc1c(C)c2ccc(OCC(=O)Nc3nccs3)cc2oc1=O	5	-2	1	0	11*
CC1CCC2(CC1)CCN(CCCOC(=O)Nc1ccc3c(c1)OCO3)C2=O (stereo unspecified)	-1	/	-1	-1	0
